Source: PubChem
SMN2 splice enh = qHTS Assay for Enhancers of SMN2 Splice Variant Expression. HEK293 SMN2-luciferase splicing reporter, luminescence, 30-36 h. Potency, µM (doses to about 46.1 µM), without a hit: at the top dose activity change, positive = activation, actives largely listed as activators. 2.8% of 210,000 active. AID 1458, 2008; further: % of control where 0% means no effect; nearly all actives have a fitted effect of over 55% in size
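HEK293 cells carry an SMN2 minigene-luciferase reporter in which exon 7 inclusion puts luciferase in frame. Cells were seeded at 2000 cells/well, attached for 10-12 hours, then exposed to compounds for 30-36 hours at 37C before ONE-Glo luminescence.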
Rab9 promoter act = qHTS Assay for Rab9 Promoter Activators | Huh7 Rab9 promoter-luciferase reporter, luminescence, 24 h | 2.8% of 320,000 active | AID 485297, 2010 | Potency, µM (doses to about 9.22 µM), inactives show at the top dose activation, negative = inhibition, most hits filed as activators; further: % of control where 0% means no effect; nearly all actives have a fitted effect of over 60% in size
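Promoter activation is measured as luciferase luminescence in Huh7 cells stably transfected with a Rab9 promoter–luciferase construct, following 24 h compound exposure at 37 °C and 10 min reagent incubation at ambient temperature.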
FLuc modulator = qHTS profiling assay for firefly luciferase inhibitor/activator using purifed enzyme and Km concentrations of substrates (counterscreen for miR-21 project) | Luciferin 4-monooxygenase (Photinus pyralis), P08659 | 6.9% of 360,000 active | Potency, µM (series often up to 57.5 µM), inactives show at the top dose activity change, negative = inhibition, actives largely listed as inhibitors | purified FLuc, Km substrates, luminescence inhibition;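 further: plate controls were vehicle for no effect and reference inhibitor for full effect; nearly all actives have a fitted effect of over 55% in size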
Target sequence (P08659 whole entry, looked up): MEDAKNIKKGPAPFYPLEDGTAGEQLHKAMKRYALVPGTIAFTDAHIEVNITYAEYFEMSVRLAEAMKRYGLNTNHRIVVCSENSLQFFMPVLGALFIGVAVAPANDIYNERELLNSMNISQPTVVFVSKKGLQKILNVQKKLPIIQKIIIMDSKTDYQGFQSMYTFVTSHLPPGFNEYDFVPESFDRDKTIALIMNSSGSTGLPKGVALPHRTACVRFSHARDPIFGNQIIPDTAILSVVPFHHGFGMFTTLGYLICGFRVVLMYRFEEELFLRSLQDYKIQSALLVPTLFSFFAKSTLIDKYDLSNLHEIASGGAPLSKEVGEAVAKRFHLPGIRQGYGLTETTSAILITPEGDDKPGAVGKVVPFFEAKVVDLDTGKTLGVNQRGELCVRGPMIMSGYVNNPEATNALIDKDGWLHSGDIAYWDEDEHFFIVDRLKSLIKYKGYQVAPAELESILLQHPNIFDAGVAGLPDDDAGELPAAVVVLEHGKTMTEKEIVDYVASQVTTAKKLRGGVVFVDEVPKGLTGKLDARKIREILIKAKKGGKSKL
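Biochemical qHTS of compounds, final roughly 60 µM downward over six points, against 10 nM purified firefly luciferase using Km concentrations of substrates (10 uM D-luciferin, 10 uM ATP) in Tris acetate pH 7.5 buffer; luminescence output.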
ELG1 genotoxic = qHTS screen for small molecules that induce genotoxicity in human embryonic kidney (HEK293T) cells expressing luciferase-tagged ELG1; HEK293T ELG1-luciferase reporter, luminescence, 16 h; 1.3% of 330,000 active; Potency, µM (doses to about 46 µM), for the others: at the highest dose activity change, positive = activation, actives largely listed as activators; further: % of control where 0% means no effect; nearly all actives have a fitted effect of over 60% in size
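HEK293T cells expressing luciferase-tagged ELG1 were treated with compound or DMSO for 16 hr at 37°C. Luciferase activity was then read after 30 min with ONE-Glo at room temperature; rising signal flags genetic stress.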
ELG1 DNA repair = qHTS screen for small molecules that inhibit ELG1-dependent DNA repair in human embryonic kidney (HEK293T) cells expressing luciferase-tagged ELG1. HEK293T ELG1-luciferase reporter, luminescence, 16 h; DNA damage induced by 5-fluorouridine. Potency, µM (top dose mostly 46.1 µM), for the others: at the top dose activity change, negative = inhibition, most hits filed as inhibitors. 2.3% of 330,000 active. AID 504467, 2011; further: on the % scale 0 is the no-effect control and ±100 the full control effect; nearly all actives have a fitted effect of over 55% in size
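Cells (2,000 per well) received 5-fluorouridine plus test compound or DMSO and were incubated 16 hr at 37 °C, 5% CO2. Luciferase activity was read by luminescence 30 min after ONE-Glo addition; signal suppression marked inhibition of damage-induced ELG1 function.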
NPC1 promoter act = qHTS Assay for NPC1 Promoter Activators; Huh7 NPC1 promoter luciferase reporter, 24 h; Potency, µM (highest dose often 9.22 µM), inactives show at the top dose activation, hits mostly activators; 2.4% of 320,000 active; AID 485313, 2010; further: % of control where 0% means no effect; nearly all actives have a fitted effect of over 60% in size
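Huh7 cells stably carrying NPC1 promoter–luciferase, plated in Opti-MEM with 10% FBS for 2 h, were exposed to compound in DMSO for 24 h at 37 °C; luciferase reagent was added for 10 min and luminescence read.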
* = called active by the depositor; u = inconclusive; x = no result shown. Sampled rows, rich in hits. Any-hit rate of the full collection: about 9.2%. The call rests on the fitted dose curve; in most records, active means well fitted curve in the direction sought with a large enough effect; inconclusive means small, poorly fitted or top-dose-only effect, or another doubt; inactive means no such curve, though single readings can be large; an effect the other way counts as inactive or inconclusive. Potency means the concentration at half of the fitted maximal effect.

SMILES	SMN2 splice enh	Rab9 promoter act	FLuc modulator	ELG1 genotoxic	ELG1 DNA repair	NPC1 promoter act
COc1ccc(C(=O)Nc2cccc(C)c2)cc1	11.2µM*	1.26µM*	3.38µM*	u	u	1.26µM*
O=C(CSCCO)Nc1ccc(C2CCCCC2)cc1	-11.7%	-5.7%	12µM*	u	u	-5.4%
CCCCCCCCCCCCCCCC(=O)OC(CO)CO	3.7%	x	x	x	x	x
CC1CCc2c(sc(NC(=O)CSc3nc(N)cc(=O)[nH]3)c2C(N)=O)C1 (stereo unspecified)	x	-4.0%	16.9µM*	-1.0%	-8.6%	-6.7%
O=C(COC(=O)c1ccc[nH]c1=O)NCCCc1ccccc1	x	-7.7%	3.6%	0.7%	24.5%	-2.3%
CCNC(=O)c1ccc(C23CC4CC(CC(C4)C2)C3)o1	-6.5%	-2.5%	13.5µM*	-5.9%	-4.2%	-7.1%
Cc1cccc(NC(=S)N2CCCCC2c2cccnc2)c1C (stereo unspecified)	x	1.1%	1.3%	0.9%	-9.1%	-2.4%
NS(=O)(=O)c1ccc(C(=O)Nc2ccc(-c3nc4cccnc4s3)cc2)cc1	x	1.41µM*	12µM*	u	u	1.41µM*
Clc1ccc(CSc2nc3ccncc3[nH]2)cc1	11.2µM*	0.708µM*	4.78µM*	2.91µM*	u	0.631µM*
Cc1cc(NC(=O)c2cc(-c3cccc(Cl)c3)on2)nn1Cc1ccc(Cl)cc1	-29.5%	x	-2.5%	x	x	x
CC(C)(C)c1csc(NC(=O)c2ccncc2)n1	-63.7%	-5.8%	u	-4.9%	u	-6.7%
COc1ccc(NC(=S)N2CCCCC2c2cccnc2)cc1 (stereo unspecified)	x	-3.4%	16.9µM*	0.0%	6.4%	0.7%
CCOC(=O)c1cc2ccc3ccccc3c2s1	u	u	5.36µM*	u	u	u
CCc1cc2c(=O)c(-c3ccc4c(c3)OCCO4)coc2cc1OC(=O)c1ccco1	u	2µM*	1.07µM*	1.46µM*	u	1.78µM*
Cc1nc2cc(NCc3cc([N+](=O)[O-])ccc3O)ccc2n1Cc1ccccc1	2.8%	u	u	0.4%	-3.7%	4.8%
COc1ccc(C(=O)Nc2ccncc2)cc1[N+](=O)[O-]	x	-0.8%	2.4%	-2.2%	12.8%	2.8%
COC(=O)c1ccc(SCC(=O)NC2CCCCC2)c([N+](=O)[O-])c1	-18.7%	-1.4%	5.7%	-3.0%	2.2%	-2.1%
CC(=O)Nc1ccc(N/C=C/C(=O)c2ccc(C)cc2)cc1	x	19.7%	-18.7%	-2.1%	u	u
O=C(CCCc1ccccc1)Nc1ccccn1	9.7%	28.1%	u	u	u	12.6%
CCCCC(=O)N1CCN(c2nc3ccc(OCC)cc3s2)CC1	x	3.6%	13.5µM*	-7.2%	0.7%	-0.5%
CCOC(=O)c1cc2c(s1)-c1ccccc1CC2	19.7%	16.6%	10.7µM*	14.7%	u	17.9%
COc1ccc(/C=N/NC(=O)CSc2ccccc2)cc1OC	22.2%	-6.3%	12µM*	-0.9%	15.9%	2.4%
Nc1nc(NCCO)nc(N2CCCCCC2)c1[N+](=O)[O-]	x	15.6%	-1.6%	-3.3%	-2.3%	-5.1%
CCN(CC)c1ccc(C(=O)NNC(=O)CN2C(=O)NC(C)(c3ccccc3)C2=O)cc1 (stereo unspecified)	x	-2.0%	5.36µM*	8.1%	u	1.9%
CCC(=O)N1CCN(c2nc3c(C)cccc3s2)CC1	x	x	-2.3%	x	x	x
SMILES	SMN2 splice enh	Rab9 promoter act	FLuc modulator	ELG1 genotoxic	ELG1 DNA repair	NPC1 promoter act
Cc1cc(/C=C(/C#N)C(=O)Nc2ccccc2)c(C)n1-c1cccnc1	0.5%	3.98µM*	1.51µM*	0.8%	u	u
CCSc1nsc(NC(=O)Nc2cccc(OC)c2)n1	x	20.4%	21.3µM*	-9.7%	-9.5%	24.7%
CS(=O)(=O)N1CCN(c2ccccc2NC(=O)c2cc(Br)ccc2Cl)CC1	-11.1%	-1.8%	-0.8%	-11.9%	u	-0.3%
Cc1c(/C(O)=C2/C(=O)C(=O)N(CCN3CCOCC3)C2c2cccs2)cnn1-c1ccccc1 (stereo unspecified)	u	1.26µM*	9.53µM*	1.84µM*	u	4.47µM*
Cc1c(Cl)cccc1Nc1nc(NCCO)c2ccccc2n1	x	-4.0%	15.1µM*	-2.8%	6.2%	3.9%
C/C(=N\NC(=O)c1cc2ccccc2cc1O)c1cccs1	x	0.631µM*	3.79µM*	u	u	0.562µM*
COc1ccc(C(=O)Nc2nc3ccccc3s2)cc1	x	0.282µM*	0.239µM*	-4.7%	u	0.631µM*
O=C(COC(=O)/C=C/c1ccc(C(F)(F)F)cc1)NC(=O)NCc1ccco1	x	-0.6%	-3.2%	3.3%	14.7%	-0.4%
